The supplement of paper PMC10681739

Target: RUNX1 (UniProt Q01196)
Assay: RUNX1 binding intensity (PBM fluorescence), RUNX1 alone (arbitrary fluorescence units); higher = stronger binding
Conditions: RUNX1 concentration 2 nM; ETS1 concentration 0 nM
Description: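 Cooperative gcPBM on 36-bp genomic probes with neighbouring ETS1 and RUNX1 sites. Recombinant human RUNX1 (2 nM) was incubated alone or with ETS1 (25 nM) and detected with anti-RUNX1 antibody plus Alexa488 secondary. Values are medians over 4 replicate spots; the RUNX1+ETS1 data were normalised to the RUNX1-only data. The probes sit in constant array flanks that are not printed.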
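Also: Full-length recombinant human RUNX1 bound to double-stranded 36-bp genomic probes on a high-density microarray, scored as Alexa488 fluorescence per spot via anti-RUNX1 antibody, median of four replicate spots.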

Chain of RUNX1 (Q01196 whole entry): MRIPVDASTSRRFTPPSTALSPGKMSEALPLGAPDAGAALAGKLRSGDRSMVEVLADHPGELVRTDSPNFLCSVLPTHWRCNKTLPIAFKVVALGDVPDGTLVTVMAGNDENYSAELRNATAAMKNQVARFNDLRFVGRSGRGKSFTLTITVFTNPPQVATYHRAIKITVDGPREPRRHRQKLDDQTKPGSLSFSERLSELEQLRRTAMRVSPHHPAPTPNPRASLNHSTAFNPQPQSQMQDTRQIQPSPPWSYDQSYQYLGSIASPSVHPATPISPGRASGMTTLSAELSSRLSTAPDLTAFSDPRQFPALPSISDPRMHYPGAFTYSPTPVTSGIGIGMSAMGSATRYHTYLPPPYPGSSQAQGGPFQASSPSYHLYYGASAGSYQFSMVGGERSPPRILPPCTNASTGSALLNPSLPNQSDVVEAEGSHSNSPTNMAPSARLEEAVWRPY

Row | Sequence | RUNX1 binding intensity
1 | AAGTGAAGAGCTTCCGCCGGGAGACCGCGGCTGCAG | 737
2 | GTTTCTCTGGCCAGGAAATTGAGGTTTCTGTTAGTC | 851
3 | CTGCTAGCGGAAGCAGCCAAGCCCACAGGCTCCAGG | 732
4 | TCCGGAAGTCGGAGGAACACCCCAGCCGCCGCAGCC | 751
5 | CTGCCCACCGGAAACGATGGCGCGAGGCCGCAGAGC | 728
6 | TACAACTTGCAACGGAAACCACTTCAGGTTCATTAC | 847
7 | ATCTTCAGGAAGCGGTATCAACCTGAAAACCACCAC | 772
8 | ACCCACCCGGAAGTCCTCCTGGCCCACAAGCTCCGC | 992
9 | CCGCTGACATCCGCTTGGCCTGCGGCTTCTTTCTGT | 1080
10 | GCACCCGGCACTACTTCCCGACCCGCATCCCCCGCC | 1260
11 | CTTTGCTGCCGCCTTCCTGTGCGGGGCCGTGGCGGC | 720
12 | TACCTACAGGAAATGAGACACACCGCAGGCCGATCC | 868
13 | AGAACAGCAGGAAATAAATACCCACCTCAGGACTGC | 822
14 | ACAGGAAATGTTAGAGGTTGAGTTAGCGGTTATGAG | 833
15 | TCCCGAGAGCCGGAAGCAGCCGCAGGCCCCGCCACA | 778
16 | ACCAGAACAGGAAATGTTAGTGGTTGAGTTAACGGT | 700
17 | GCCCGGAAGCGCGACGCTGGAGCTGCGGGGTTACCA | 662
18 | AGGAGAAGGAAGAGGATGTTGAGGTTGGGGGAAACC | 726
19 | GCACCGTACCCGGAACTGCTCCCTCCCGCAGGCGCA | 930
20 | CCTTCCTTCCGGGGTCGGCCCCGCCCGCAAGCGCCG | 1180

Row | Sequence | RUNX1 binding intensity
21 | AACCTAGAAAAGGAAGCTGCGGTTTTTCAGGGTATG | 8830
22 | GACAGGAAGCCCGCGGCAGCCTCCGTGGTTGCAGAT | 773
23 | TGGAGTGAAGCGGCTTCCTTGCGGTTGTGTGCGTGT | 1900
24 | GTGTGCGTGAGAAGAGGAAGTGGTTAGGAAGACACA | 801
25 | CAGCGGAAGAAAGACCTGCCACCTCCACCACAAAGA | 1000
26 | GAAATGAGAGAACGGAAACCACAAGTCAAGGGGCTT | 3620
27 | AGCCAACAGGAAGCTGCAGAGACTAAACCACAGCAA | 879
28 | TCATAAGGAAGTGGAGTGTAGTAACCACAGGCCCCG | 829
29 | CAGCTTTCCGGCCTGCAGCACAGGCAATGTGGTTTT | 1020
30 | TGACTTCCGGTCCGTAGTGGGGCCTGCGGTGGGAGT | 801
31 | CCAGCAAAGGAAGCTTGGTCAACCACAGCAGCCTGT | 850
32 | GAAGAGAAAGGAAACGGCTCGCGGTTTCTGGGGTTC | 738
33 | GCGCCCCGCTTCCGGGGCCGCCCTAAACCGCGGCCG | 1520
34 | TGGAGAGCACAGGAAGTGGCCCACAGCCCAGGCCAA | 766
35 | CAGTGCCAGCCGGAACTTGTGGTTCGGACCGTGGGT | 1040
36 | GCCCCAGCCCCCGGATGTGGTGACAGAATCGATACT | 811
37 | AGCCCGCCGGAAACTAGCGTCACCGCGCCAAGGTTC | 691
38 | TGGCGGGAGAACTTCCCCCTGTGCGGTCGCGACGTG | 738
39 | GGGGCTCCGCAGGAAGTAGGGCTCCCACAACTTTGC | 664
40 | CCTCACCCAGGAAGTGGCTGCGGCTGTCTCAGGGTT | 770
